# Assay results reported in ChEMBL document CHEMBL4513216, “Probing the Open Global Health Chemical Diversity Library for Multistage-Active Starting Points for Next-Generation Antimalarials” (ACS Infect Dis, 2020).
# The whole screen tested about 68,000 compounds, of which about 2,700 (4%) showed an effect of 50% or more. Shown is part of a subset that was picked to be rich in strong results.
# System: Plasmodium berghei
# Assay: Screen against P. berghei liver stage (PbLuc), transformed with Luciferase, at 2uM
# Assay type: functional, HepG2
# Conditions: tested at 2 uM
row,SMILES,INHIBITION
1,O=C(NCC1(c2ccc(F)cc2)CC1)N1CCC2(CCOC2)C1 (centres undefined),-21.09%
2,CCN1CC2(CCOCC2)c2cc(NS(=O)(=O)CC)ccc21,16.33%
3,CO[C@@H]1CCN(S(=O)(=O)c2cccs2)[C@H]1Cc1cccnc1,30.39%
4,CC1(C)Cc2nc(C(C)(C)C)ncc2C(NC(=O)CN)C1 (centres undefined),21.28%
5,Cc1cc(NC(=O)C(C#N)Cc2cnn(C)c2C)no1 (centres undefined),-11.32%
6,O=C(c1ccco1)N1CC2(CCNCC2)c2cc(Cl)ccc21,34.18%
7,Cc1nccn1CC1CCN(C(=O)c2ccccc2)CC1,-78.75%
8,COc1cc(CN2CCCCCC2c2cccs2)cc(OC)c1O (centres undefined),50.46%
9,CN(Cc1cccnc1)C[C@@H]1OC[C@H]2CN(Cc3ccoc3)CC[C@H]21,55.7%
10,Cc1nc(O)cc(C2CCCN(C(=O)CN(C)c3ccccc3)C2)n1 (centres undefined),-14.36%
11,Cc1cc(C(=O)O)c2c(Br)cccc2n1,-34.12%
12,c1cncc(COCc2nnc3n2CCN(Cc2cccs2)C3)c1,29.95%
13,NC(=O)CC1CCCN(c2cncc(OCc3ccccc3)n2)C1 (centres undefined),31.78%
14,COc1ccc(C2CCCN2C(=O)NCCn2ccnc2)cc1 (centres undefined),26.61%
15,Cc1cc(C(=O)N2CCn3cc(CN4CCOCC4)nc3C2)no1,22.68%
16,CSc1sc2c(O)cc(=O)[nH]c2c1C(N)=O,15.96%
17,CC(=O)N(C)CC(=O)NCC1(c2cccc(C)c2)CCCC1,54.29%
18,CCc1cc(N(C)Cc2[nH]nc3c2CCC3)nc(N2CCOCC2)n1,33.9%
19,CCS(=O)(=O)N1CCc2ccc(NC(=O)Nc3cccc(C)c3)cc21,80.54%
20,Cc1nc(CN2CCCC(NCc3sccc3C)C2)no1 (centres undefined),51.94%
21,Cc1c(C(=O)N2CC(=O)N(C)C2)nnn1-c1cccc2cccnc12,57.5%
22,CCc1nccc(CN2CCC(CNC(=O)c3occc3C)C2)n1 (centres undefined),-4.04%
23,O=C(c1cn(CC(=O)N2CCCC2)c2ccccc12)C1CC1,54.29%
24,Cn1cc(CN2CCC3(CC2)CN(C(=O)c2cnccn2)CCO3)cn1,2.22%
25,COc1ccc(C2SCC(=O)Nc3n[nH]cc32)c(OC)c1OC (centres undefined),2.66%
26,Cc1ccc2nnc(C(=O)NCCCn3cccn3)nc2c1,-41.49%

row,SMILES,INHIBITION
1,NC(=O)NC(=O)C(c1ccccc1)N1CCN(Cc2ccc(Cl)s2)CC1 (centres undefined),-72.31%
2,O=C(O)c1cc(NS(=O)(=O)c2cccc(Cl)c2F)ccc1Cl,36.65%
3,OC1(CNc2cccc(F)c2)CCNCC1,-14.66%
4,CCc1nc(C)c(CN2CCOC(Cc3ccccc3Cl)C2)[nH]1 (centres undefined),-26.78%
5,Cc1cccc2c1nc(COCC(=O)O)n2-c1cnc(N)cn1,-15.37%
6,CC(=O)N[C@@H]1CN(C2CCN(c3cccc(Cl)c3)CC2)C[C@H]1C(C)C,21.97%
7,O=C(c1cccc(S(=O)(=O)NCCc2ccccn2)c1)N1CCOCC1,6.84%
8,CC(=O)N1N=C(c2ccccc2)OC1C(=O)NCCc1ccc(O)cc1 (centres undefined),26.64%
9,COc1cccc(C2c3c(n[nH]c3C)N=C3COC(=O)C32)c1O (centres undefined),63.46%
10,O=C(Nc1ccc(F)cc1F)N(CCC(F)(F)F)C[C@H](O)CO,66.83%
11,Cc1cccc(=O)n1CCC(=O)N1CC[C@@](O)(C2CCC2)[C@H](C)C1,-11.55%
12,O=C(c1ccc(-n2cnnn2)cc1)N1CCCC(n2ccnc2)C1 (centres undefined),43.79%
13,CN(C)C(=O)[C@@H]1CC[C@@H]2[C@@H](CCN2Cc2nccs2)O1,6.66%
14,Cc1cc(N2CCN(Cc3ccsc3)C(CCO)C2)nc(N)n1 (centres undefined),34%
15,CCc1cc(C(F)(F)F)n2nc(C3CCCN3C(=O)COC)cc2n1 (centres undefined),33.56%
16,c1ncn(CC2CCCN(Cc3noc(C4CC4)n3)C2)n1 (centres undefined),29.54%
17,O=C(c1ccccc1F)N1CCN(c2ccc(-n3cccc3)nn2)CC1,-17.9%
18,Cc1noc(CNc2ccccc2C(=O)N2CCCC(O)C2)n1 (centres undefined),74.11%
19,Cn1ccnc1CN(CCO)Cc1ccc(C(F)(F)F)cc1,9.42%
20,CCNC(c1ccc(C(C)C)cc1)c1cccnc1 (centres undefined),58.05%
21,CN(C)CC(=O)N1CCOC2(CCCN(c3ncccc3F)C2)C1 (centres undefined),-15.88%
22,CNC(=O)C1CCN(C(=O)c2cccn2Cc2cccs2)CC1,56.67%
23,CC(C)c1cccc(-n2cc(O)c(C(N)=O)n2)c1,11.9%
24,Cc1ccc([C@@H]2CN(C(=O)c3cc(C)no3)C[C@H]2NC(=O)C2CC2)cc1,0.94%
25,CCCC(=O)N1C[C@@H]2CCN(c3cnccn3)C[C@@H]2C1,50.72%
26,Cc1noc2nc(C3CCN(CC4CCCCC4)CC3)cc(C(F)F)c12,-7.7%

row,SMILES,INHIBITION
1,Nc1cc(N2CCCC2c2cnccn2)ncn1 (centres undefined),30.38%
2,COc1c[nH]c(C(=O)N2CCN(c3ccc(Cl)cc3)CC2)cc1=O,5.28%
3,CN(C)C(=O)CO[C@@H]1CN(Cc2ccccc2)[C@@H]2CCCO[C@@H]21,52.66%
4,CCS(=O)(=O)N1CCC2(CCN(Cc3ccc(C)o3)C2)C1 (centres undefined),9.53%
5,O=C(NCC1CCCO1)c1nc2c(s1)CCCN2Cc1ccccc1 (centres undefined),29.3%
6,Cn1c(CS(=O)(=O)Cc2ccc(Cl)cc2)cc(=O)n(C)c1=O,26.34%
7,COCc1cc(N2CCc3onc(-c4cccc(OC)c4)c3C2)ncn1,5.28%
8,Cc1nccn1CCN(C)C(=O)C1CCN(C(=O)C2CCC2)CC1,20.45%
9,CCS(=O)(=O)N1CCC2(CC1)CN(c1cncnc1)C(=O)CO2,-28.81%
10,COCC(O)CN(C)C(=O)NCc1ccc(-c2ccn[nH]2)cc1 (centres undefined),-0.21%
11,O=C(c1ccc(S(=O)(=O)N2CCSCC2)cc1)N1CCC(O)C1 (centres undefined),-57.76%
12,c1ccc(Cn2cc3c(n2)C(CNCC2CCOCC2)OCC3)nc1 (centres undefined),26.66%
13,O=C(NCCc1ccc(Cl)s1)NCc1nnc2n1CCCC2,-19.35%
14,CN(Cc1cccs1)C(=O)c1ccc(=O)n(C)c1,7.67%
15,O=C(NC1CCC1)C1CCC2(CN(C(=O)c3ccno3)C2)O1 (centres undefined),57.85%
16,COc1ccc2c(c1)nc1n2[C@@H](CNCc2nccs2)COC1,24.42%
17,CC(=O)NCCNC(=O)N(C)Cc1ccc2c(c1)OCCO2,-43.47%
18,Cc1cccc(C2(CNC(=O)CO)CCCC2)c1,35.23%
19,COCCc1ncc(CN2C[C@@H](C(=O)O)[C@H](C(C)C)C2)cn1,-59.6%
20,CNc1cc(C2CCCN2C(=O)CCc2cnn(C)c2C)ccn1 (centres undefined),73.23%
21,Cn1cc(CNCCNc2ncc(Cl)cc2Cl)cn1,-12.84%
22,CN(Cc1ccccc1F)C(C(N)=O)c1ccccc1 (centres undefined),24.62%
23,CCOC(=O)CNC(=O)Cn1c(-c2ccoc2)nc(C)c1C,-19.53%
24,COc1cccc(F)c1C(C)NC(=O)NCc1ccnc(C)n1 (centres undefined),-38.35%
25,O=C(Cc1csc(-c2ccco2)n1)N1CCN(CCO)CC1,-27.91%
26,CC1CCN(CC(O)CNc2ccc(Cl)cn2)CC1 (centres undefined),58.9%

row,SMILES,INHIBITION
1,COc1cc(OC)cc(C(=O)N(C)Cc2nnc3ccccn23)c1,34.39%
2,Cc1cc(C[S+]([O-])CC(=O)NCC(C)C)no1 (centres undefined),-10.66%
3,CCN(CC)[C@@H]1CN(C(=O)c2ccc(C#N)cc2)[C@@H]2CCCO[C@H]12,-58.31%
4,Cc1cc(C)n(CC(C)CNC(=O)N(C)Cc2cc(C)on2)n1 (centres undefined),0.89%
5,COc1ccc(NC(C)c2ccc(C#N)cc2)cc1N1CCCC1=O (centres undefined),-50.8%
6,CCn1cc(-n2cc3nc(N4CCOCC4)[nH]cc-3c2=O)cn1,37.89%
7,Nc1ccc(C(=O)N2C[C@H]3CC[C@@H](C2)N(Cc2ccccc2)C3)cn1,57.85%
8,O=C(NCc1ccccc1)N1CCn2c(Cn3cccn3)cnc2C1,6.33%
9,CN(C)CCOCC1CN(Cc2cccc(F)c2)Cc2nccn2C1 (centres undefined),-0.23%
10,COc1ccc(NC(=O)NCCCn2nc3ccccn3c2=O)cc1,-12.82%
11,COCCNc1ncc(-c2cccc(F)c2)c(-c2nccn2C)n1,27.12%
12,CC(NC(=O)c1cccc(CCC(C)(C)O)c1)c1nnc(N)s1 (centres undefined),18.84%
13,CNC(=O)c1cc2c(s1)CCN(C(=O)CCC1CCCN(C)C1)C2 (centres undefined),-4.26%
14,CCn1ccnc1CN1CCN(Cc2cccc(C#N)c2)CC1,-49.45%
15,Cc1cccc(N(CCC(N)=O)CC(=O)Nc2cc(Cl)ccc2Cl)c1,-10.14%
16,O=C(CCc1ccco1)NS(=O)(=O)Cc1ccon1,50.59%
17,CC(=O)N1CCC(N2CCN3C(=O)N(Cc4ccccn4)C[C@H]3C2)CC1,37.54%
18,CC(C)NC(=O)C1CCc2nnc(C(C)(C)C)n21 (centres undefined),12.84%
19,CCn1nc(C(=O)N2CCNCC2C(=O)Nc2ccc(C)nc2)cc1C (centres undefined),3.82%
20,FC(F)Oc1ccc(NCc2nc(C3CC3)no2)c(OC(F)F)c1,-35.14%
21,Cn1nc(C2CC2)c2c1NC(=O)CC2c1ccc(CN2CCCCC2)s1 (centres undefined),22.63%
22,CCOC(=O)c1nc(CN2CCC(NC(=O)C(C)C)CC2)cs1,-3.25%
23,Cc1ncsc1CN1CCn2c(COCC3CC3)cnc2C1C (centres undefined),-21.27%
24,Cc1ncc(CNC2CCCN(Cc3noc(C4CC4)n3)C2)s1 (centres undefined),18.46%
25,CC(C)(C)n1ncc2c1NC(=O)CC2c1cccc(O)c1 (centres undefined),31.54%
26,CC(C)N(CCNC(=O)N1CCCC(N(C)C)C1)C1CC1 (centres undefined),73.01%
